D1 PAM: potentiators of human D1 dopamine receptor; potentiation, % at 10 µM; actives 0.036% (n = 360,000); HEK293 TREx D1 cells, calcium flux, dopamine EC20 potentiation; in the data active = potentiation above about 30%
Target sequence (P21728 whole entry, looked up): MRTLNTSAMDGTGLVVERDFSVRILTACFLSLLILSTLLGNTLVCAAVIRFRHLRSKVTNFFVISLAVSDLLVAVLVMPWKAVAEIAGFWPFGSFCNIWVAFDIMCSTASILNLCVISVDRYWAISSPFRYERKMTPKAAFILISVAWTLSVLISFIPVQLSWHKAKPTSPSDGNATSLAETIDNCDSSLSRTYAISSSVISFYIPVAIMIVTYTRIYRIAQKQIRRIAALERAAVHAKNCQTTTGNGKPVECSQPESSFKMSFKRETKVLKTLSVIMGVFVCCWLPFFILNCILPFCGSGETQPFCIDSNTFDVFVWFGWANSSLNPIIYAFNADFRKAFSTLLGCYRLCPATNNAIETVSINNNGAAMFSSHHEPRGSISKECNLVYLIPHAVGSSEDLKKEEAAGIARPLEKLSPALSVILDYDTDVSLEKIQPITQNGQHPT
DRD3 agonist: D3 dopamine receptor (human) agonism; actives 0.58% (n = 410,000); P35462; D3R DiscoveRx beta-arrestin cells, luminescence, 90 min; max activation, %; in the data active = max activation above about 30%
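Agonist mode: compounds and dopamine controls were applied to plated cells for 90 min at 37 degrees C after an overnight attachment at 1500 cells/well. Luminescent read-out followed 30 - 60 minutes at room temperature with DiscoveRx detection reagent.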
D1 agonist: human D1 receptor agonism. P21728. activation, % at 2 µM. actives 1% (n = 360,000). HEK293 T-REx D1 cells, calcium flux, agonist mode; in the data active = activation above about 30%
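Agonism was scored from calcium flux recorded over 180 s (1 read/s) after pintool compound addition, following a 10-cycle baseline. Cells were inducible force-coupled HEK293 TREx D1, plated overnight at 30 C and loaded with no-wash calcium dye.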
D3 antag: blocks the human D3 dopamine receptor. P35462. D3R cells, DiscoveRx beta-arrestin luminescence, antagonist mode; hits give low values. max response, negative = inhibition, %. actives 2.5% (n = 360,000). AID 652054; in the data active = max response below about -50%
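Cells plated overnight at 1500 cells/well, then exposed to library compounds with dopamine controls for 90 minutes at 37 degrees C. DiscoveRx reagent added for 30–60 minutes at room temperature; luminescence read, quantitative HTS format.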
D1 antagonist: human D1 dopamine receptor antagonism | actives 3.2% (n = 360,000) | activity change, negative = inhibition, % at 10 µM | HEK293 TREx D1 cells, calcium flux, dopamine EC80; hits give low values | P21728 | AID 504652; in the data active = activity change below about -30%
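Tetracycline-induced HEK293 Trex D1 cells, force-coupled to calcium, dye-loaded; compounds added and read 180 s, then EC80 dopamine added and calcium flux tracked kinetically another 180 s.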
Of the large screens only hits and unclear results are named; the others gave an inactive call; ! = a repeat was not active. Hits are enriched below; roughly 6.1% of the tested compounds scored in any of these assays.

O=C(NCCc1ccc(Cl)cc1)C1COc2ccccc2O1 (stereo not given)	none
CCOC(=O)c1cc(C)n(CC2CCC(C(=O)Nc3ccc(OC)cc3)CC2)c1C (stereo not given)	DRD3 agonist 30 (no result: D3 antag)
COc1ccc(NC(=O)CN2C(=O)S/C(=C/c3cccn3-c3ccc(C(=O)O)cc3)C2=O)cc1	none (no result: DRD3 agonist, D3 antag)
CCC1=C(OC(=O)N(CC)CC)N2C(=O)OC(=NCc3ccccc3)[C@]2(C)[C@H]2C1=CC[C@H]1C(=O)N(CC)C(=O)[C@H]12	D1 antagonist -35
CCC(C)NCCCOc1c(C)cc(C)cc1Br (stereo not given)	D1 agonist 32, D3 antag -54
O=C(c1ccco1)N1CCN(CC(O)COc2ccc3oc4ccccc4c3c2)CC1 (stereo not given)	DRD3 agonist 41, D1 antagonist -35
CCCc1cc(C(=O)N2CCCN(C)CC2)cs1	none
COc1ccc2[nH]c3c(c2c1)CCN1C(=O)N([C@@H](C)C(=O)NCCc2ccc(F)cc2)C(=O)[C@]31C	D1 antagonist -85.2
CCOc1ccc(NC(=O)c2c[nH]n3c(=O)cc(C4CCN(C(=O)OC(C)(C)C)CC4)nc23)cc1	D1 antagonist -32
CCN1C(=O)[C@H]2[C@@H](c3ccc(-c4cc(C(C)=O)cs4)cc3)N[C@@](Cc3ccccc3)(C(=O)OC)[C@H]2C1=O	DRD3 agonist 37 (no result: D1 PAM, D1 agonist, D1 antagonist)
COc1cc([N+](=O)[O-])cc(/C=N/N(CCC#N)C(C)=O)c1O	D3 antag -59
CS(=O)(=O)N1CCc2cc(C(=O)NC3CC3)ccc21	D1 antagonist -37.3
COc1ccc(NC(=O)CCS(=O)(=O)c2ccc(Br)s2)cc1	D1 antagonist -37
COC(=O)c1ccc(C2c3[nH]c4ccccc4c3C[C@H]3C(=O)N(C4CCN(Cc5ccccc5)CC4)CC(=O)N23)cc1 (stereo not given in full)	D3 antag -61.2
COc1ccc(-c2cc(C(=O)Nc3sc4c(c3C#N)CCCC4)c3ccccc3n2)cc1	D3 antag inconclusive
Cc1cccc(C2(c3cccc(C)c3)CC2C(=O)Nc2ccc([N+](=O)[O-])cc2O)c1 (stereo not given)	D3 antag -70, D1 antagonist -33
CCN1CCN(CCC(=O)Nc2cc(C)ccc2C)CC1	none
Cc1cc(C)c(C#N)c(N2CCN(CCOc3ccc(Cl)cc3)CC2)n1	D3 antag -78.1
Cc1ccc(NC(=O)C2CCC(CNS(=O)(=O)c3cccc4nsnc34)CC2)c(Cl)c1 (stereo not given)	none (no result: D3 antag)
Cc1ccc(-n2c(=S)[nH]c3[nH]ncc3c2=O)cc1	D1 antagonist -31
O=C(Nc1cccc(C(=O)O)c1)/C(=C\c1ccccc1)NC(=O)c1cccc2ccccc12	none
Cc1ccccc1-c1noc(C(C)NC(=O)c2ccco2)n1 (stereo not given)	D1 antagonist -40!
O=C(c1ccc(Cl)cc1)N1CCN(CCOc2ccccc2)CC1	DRD3 agonist 84
O=C1NC[C@H](CCCCN2C[C@@H](Cc3ccccc3)N(CC3CCCCC3)C(=O)C2=O)N(CCC2CCCCC2)C1=O	none (no result: D1 PAM, D1 agonist, D1 antagonist)
Cc1cc(C)n(CCCNCC(O)c2ccccc2)n1 (stereo not given)	D3 antag -64!
Cc1ccc(C2CC(=O)N3CN(Cc4ccco4)CSC3=C2C#N)cc1 (stereo not given)	D3 antag -59
O=C(CN1CCc2ccccc2C1)Nc1ccccc1Cl	D3 antag inconclusive
Cc1cc2nc(-c3ccc(Cl)cc3)c(Cc3ccsc3)n2c(C)c1Br	none (no result: D1 PAM, D1 agonist, D1 antagonist)
COc1ccccc1N1CCN(CCc2n[nH]c(=S)n2-c2ccccc2)CC1	D3 antag -80
CC(=O)Nc1ccc(NC(=O)CSc2ccc(C(F)(F)F)cc2[N+](=O)[O-])cc1	none
Cc1c(Nc2ncccc2C(=O)O)cccc1C(F)(F)F	none
Cc1ccc(NC(=O)Cn2ncc(Cl)c(Cl)c2=O)cc1S(=O)(=O)N1CCCCC1	D3 antag -58 (no result: D1 PAM)
CCN(CCN(C)C)C(=O)C1CCN(S(=O)(=O)c2c(C)noc2/C=C/c2ccccc2F)CC1	D3 antag -54, D1 antagonist -37
CCN(CC)S(=O)(=O)c1cccc(-n2c(O)c(C=Nc3ccccc3C(=O)O)c3ccccc3c2=O)c1	none
Cc1ccc(CNC(=O)CSCc2ccccc2)cc1	none
CCOC(=O)C1CCN(Cc2cccc(OCc3ccccc3)c2)CC1	D3 antag -66
CC(=O)NCCCS(=O)(=O)O	none (no result: D1 PAM, D1 agonist, D3 antag, D1 antagonist)
COc1cc(C(C)=O)ccc1OCC(O)CN1CCN(c2c(C)cccc2C)CC1 (stereo not given)	none
Cc1ccc(NC(=O)Cn2nnc(C(=O)Nc3ccc(C)c(C)c3)c2N)cc1	D3 antag -66
O=C(OCCn1c(=S)sc2ccccc21)c1ccccc1	none (no result: D1 PAM, D1 agonist, D1 antagonist)
O=C(N[C@@H](Cc1ccccc1)C(=O)CCl)OCc1ccccc1	D3 antag -94
O=C(Nc1c(-c2ccccc2)[nH][nH]c1=O)c1ccccc1	none (no result: D1 PAM, D1 agonist, D1 antagonist)
O=C(NCc1ccccc1)c1cccc(S(=O)(=O)N2CCCCC2)c1	none
N#CC1=C(SCC(=O)Nc2cccc3cccnc23)NC(=O)C(C#N)C12CCCCC2 (stereo not given)	DRD3 agonist 39
COc1cccc(S(=O)(=O)N(C)C[C@H]2OCc3cnnn3CCCC(=O)N([C@@H](C)CO)C[C@@H]2C)c1	none (no result: D1 PAM, D1 agonist, D1 antagonist)
CCOC(=O)C1=CC[C@]2(C)c3c(c4ccccc4n3C)C(=O)C1N2C	D1 antagonist -45.2
CC1(c2ccc3c(c2)OCCO3)NC(=O)N(CC(=O)c2ccc[nH]2)C1=O (stereo not given)	none (no result: D1 PAM)
CCOc1ccccc1NC(=S)NC(=O)C1CCCCC1	none
COc1cc2[nH]c(C(=O)NCc3ccccc3)cc2c(OC)c1OC	D3 antag -105, D1 antagonist -36
Cn1c(Nc2ccccc2)nc2ccccc21	D1 antagonist -45.6
Cc1ccc(/C=N/NC(=O)C(=O)N/N=C/c2ccc(C)o2)o1	D1 antagonist -31
Cc1c(F)cccc1NC(=O)c1ccc2c(c1)CCN2S(C)(=O)=O	none
CCCN(CC1CC1)C(=O)COC(=O)c1oc2c(F)cccc2c1C	none
CCOC(=O)c1cccc(NC(=O)N2CC(CC)Sc3ccccc32)c1 (stereo not given)	none (no result: D3 antag)
CCCn1c2ccccc2c2cnn(CC(=O)N3CCN(c4ccccc4)CC3)c(=O)c21	none (no result: D3 antag)
NC(=O)c1sc2nc(-c3ccccc3)ccc2c1N	none
OCCN1CCN(CCCN2c3ccccc3C=Cc3ccccc32)CC1	none (no result: D1 PAM, D1 agonist, D3 antag, D1 antagonist)
N=c1c2c(-c3ccccc3)c(-c3ccccc3)n(Cc3ccco3)c2ncn1Cc1ccco1	D1 agonist 38.3, D3 antag inconclusive
O=C(O)c1cc(O)c2c(c1)[C@H]([C@H]1c3cc(C(=O)O)cc(O)c3C(=O)c3c(O[C@@H]4O[C@H](CO)[C@@H](O)[C@H](O)[C@H]4O)cccc31)c1cccc(OC3O[C@H](CO)[C@@H](O)[C@H](O)[C@H]3O)c1C2=O (stereo not given in full)	none
Cc1c(Cl)ccc2sc(N3CCN(C(=O)CS(=O)(=O)c4ccccc4)CC3)nc12	D1 agonist 49.4 (no result: D3 antag, D1 antagonist)
Cc1cc(C)cc(C(=O)N2CCN(Cc3ccc4c(c3)OCO4)CC2)c1	none
CSC12CCCN(CCC(C(C)(C)C)C1)C2=O (stereo not given)	none (no result: D1 PAM, D1 agonist, D1 antagonist)
COc1ccc(NC(=O)/C(Cl)=C(/Cl)S(=O)Cc2ccccc2)cn1 (stereo not given)	D3 antag -131
Cc1ccc(S(=O)(=O)Nc2ccc(N(C)C)cc2)cc1	none
Cc1ccc(NC(=O)Cn2nnc(C(=O)NCc3ccc4c(c3)OCO4)c2N)cc1Cl	none (no result: D3 antag)

Bioassay records: PubChem, National Center for Advancing Translational Sciences (NCATS)
